Laboratory results reported in PubChem BioAssay (EPA / NIEHS).
Results filed as inconclusive are left out. Activity calls are given as the source filed them. How the source made its calls: active means hit-call score of the fitted dose curve at least 0.9, where 1 is the maximum; inconclusive means response in the unintended direction; inactive means score below 0.9.

biological target: human Serotonin, 5-Hydroxytryptamine Receptor 7 (5HT7), HTR7 (gene 3363) (UniProt P34969); test: NVS_GPCR_h5HT7: NovaScreen (NVS) G Protein-Coupled Receptor Assay for human Serotonin, 5-Hydroxytryptamine Receptor 7 (5HT7) (AID 2283255);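 further: hits reduce specific radioligand binding relative to DMSO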
Sequence (P34969 whole entry, looked up): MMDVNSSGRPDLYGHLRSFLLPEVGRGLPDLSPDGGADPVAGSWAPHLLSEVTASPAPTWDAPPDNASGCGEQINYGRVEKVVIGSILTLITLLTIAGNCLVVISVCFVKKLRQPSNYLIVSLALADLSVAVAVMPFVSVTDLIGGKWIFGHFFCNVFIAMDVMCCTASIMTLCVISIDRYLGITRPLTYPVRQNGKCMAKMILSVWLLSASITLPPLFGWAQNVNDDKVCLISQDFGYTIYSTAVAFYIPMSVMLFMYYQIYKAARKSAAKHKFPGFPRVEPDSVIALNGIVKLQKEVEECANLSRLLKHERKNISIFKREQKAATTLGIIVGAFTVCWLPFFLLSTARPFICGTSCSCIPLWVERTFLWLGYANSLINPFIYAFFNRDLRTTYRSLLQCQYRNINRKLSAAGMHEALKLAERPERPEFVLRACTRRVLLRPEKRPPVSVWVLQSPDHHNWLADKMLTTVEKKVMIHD
Outline: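 Filter-bound radioactivity counted after 1 h, with loss of specific radioligand binding fitted against DMSO. Membrane protein came from CHO cells expressing human 5HT7. Chemicals were tested first at 25 uM in duplicate, then in concentration series if active.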

AC50, active:
CC[C@H]1CC[C@H](NCc2cc3c(cc2OC)[C@H]2C[C@H]2C(=O)N3C)[C@H](c2ccccc2)N1 20.4 µM, CCOC(=O)COc1ccc2c(c1)CC(NCC(O)c1cccc(Cl)c1)CC2 (centres undefined) 22.9 µM, Nc1ccc(Nc2ccccc2)cc1 7.22 µM, CCCN(C1CCN(C(=O)C2CCNCC2)CC1)[C@@H]1CCc2ccc(OC)cc2C1 9.11 µM, CNS(=O)(=O)c1cc(C(=O)N2CCC(CCN3C4CCC3CC(n3c(C)nc5ccccc53)C4)(c3cccc(F)c3)CC2)c(Cl)cc1F (centres undefined) 4.35 µM, CCC(C)(C)C(=O)O[C@H]1C[C@@H](C)C=C2C=C[C@H](C)[C@H](CC[C@@H]3C[C@@H](O)CC(=O)O3)[C@H]21 11.8 µM, Cc1[nH]cnc1C[C@H]1CCc2c(C)c3ccccc3n2C1=O 3.82 µM, CCOc1cccc(-n2cc(C(=O)N3CCN(c4cc(C(=O)O)c5ccccc5c4)CC3)nc2-c2ccc(C)cc2)c1 23.8 µM

outcome, inactive:
CC(=O)OCCC(C)C

biological target: human Adrenergic, Alpha 2A Receptor (Adra2A), ADRA2A (gene 150) (UniProt P08913); test: NVS_GPCR_hAdra2A: NovaScreen (NVS) G Protein-Coupled Receptor Assay for human Adrenergic, Alpha 2A Receptor (Adra2A) (AID 2283257)
Sequence (P08913 whole entry, looked up): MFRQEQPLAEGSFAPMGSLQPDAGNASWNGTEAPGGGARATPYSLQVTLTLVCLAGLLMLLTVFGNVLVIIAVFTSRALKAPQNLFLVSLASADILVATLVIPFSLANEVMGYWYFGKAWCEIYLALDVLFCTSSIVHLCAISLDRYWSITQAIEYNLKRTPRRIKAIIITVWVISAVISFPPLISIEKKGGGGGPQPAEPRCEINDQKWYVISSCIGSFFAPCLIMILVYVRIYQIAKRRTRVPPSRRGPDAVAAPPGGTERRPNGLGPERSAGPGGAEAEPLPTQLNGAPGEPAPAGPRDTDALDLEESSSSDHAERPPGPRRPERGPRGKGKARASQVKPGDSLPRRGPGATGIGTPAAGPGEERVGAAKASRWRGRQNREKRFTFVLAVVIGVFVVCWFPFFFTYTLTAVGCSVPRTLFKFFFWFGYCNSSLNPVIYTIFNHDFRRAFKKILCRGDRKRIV
Outline: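 Displacement of a specific radioligand from HT29 membrane protein was counted by filter scintillation after 1 h. Compounds were screened in duplicate at 25 uM, and actives were retested in concentration series. Fitting was positive-direction against DMSO.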

AC50, active:
CC[C@H]1CC[C@H](NCc2cc3c(cc2OC)[C@H]2C[C@H]2C(=O)N3C)[C@H](c2ccccc2)N1 4.96 µM, CCOC(=O)COc1ccc2c(c1)CC(NCC(O)c1cccc(Cl)c1)CC2 (centres undefined) 7.53 µM, CCN(C(=O)c1cc(C)cc(OC[C@H](C)Nc2ccncc2)c1)C(C)C 7.91 µM, Nc1ccc(Nc2ccccc2)cc1 9.06 µM, CCCN(C1CCN(C(=O)C2CCNCC2)CC1)[C@@H]1CCc2ccc(OC)cc2C1 17.4 µM, COCCOc1cc2cc(C(=O)NC3CCN(C(C)C)CC3)n(CC(=O)Nc3ccc(Cl)cn3)c2cn1 9.81 µM, Cc1[nH]cnc1C[C@H]1CCc2c(C)c3ccccc3n2C1=O 0.56 µM

outcome, inactive:
O=C(O)CC(O)C(=O)O (centres undefined)

biological target: human Adrenergic, Alpha 2c Receptor (Adra2C), ADRA2C (gene 152) (UniProt P18825); test: NVS_GPCR_hAdra2C: NovaScreen (NVS) G Protein-Coupled Receptor Assay for human Adrenergic, Alpha 2c Receptor (Adra2C) (AID 2283259)
Sequence (P18825 whole entry, looked up): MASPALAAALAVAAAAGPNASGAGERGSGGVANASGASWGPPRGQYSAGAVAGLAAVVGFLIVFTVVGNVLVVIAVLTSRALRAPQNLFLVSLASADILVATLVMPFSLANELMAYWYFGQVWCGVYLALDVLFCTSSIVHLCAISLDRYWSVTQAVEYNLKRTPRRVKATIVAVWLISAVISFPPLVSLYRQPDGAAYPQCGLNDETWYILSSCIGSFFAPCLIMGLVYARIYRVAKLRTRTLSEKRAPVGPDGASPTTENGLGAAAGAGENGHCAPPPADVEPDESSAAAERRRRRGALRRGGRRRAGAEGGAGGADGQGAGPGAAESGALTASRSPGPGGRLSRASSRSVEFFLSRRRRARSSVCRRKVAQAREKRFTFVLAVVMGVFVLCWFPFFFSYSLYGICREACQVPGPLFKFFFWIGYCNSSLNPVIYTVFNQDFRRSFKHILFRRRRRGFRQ
Outline: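 Screened first in duplicate at 25 uM, with actives then run as concentration series. Membranes from Sf9 cells were exposed for 1 h, and displacement of radioligand was counted after filtration, using DMSO as baseline.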

AC50, active:
CCOC(=O)COc1ccc2c(c1)CC(NCC(O)c1cccc(Cl)c1)CC2 (centres undefined) 3.81 µM, COCCOc1cc2cc(C(=O)NC3CCN(C(C)C)CC3)n(CC(=O)Nc3ccc(Cl)cn3)c2cn1 6.54 µM, Cc1[nH]cnc1C[C@H]1CCc2c(C)c3ccccc3n2C1=O 5.39 µM, CCOc1cccc(-n2cc(C(=O)N3CCN(c4cc(C(=O)O)c5ccccc5c4)CC3)nc2-c2ccc(C)cc2)c1 12.3 µM

biological target: Beta-2 adrenergic receptor (Homo sapiens) (UniProt P07550); test: NVS_GPCR_hAdrb2: NovaScreen (NVS) G Protein-Coupled Receptor Assay for human Adrenergic, Beta 2 Receptor (Adrb2) (AID 2283261)
Sequence (P07550 whole entry, looked up): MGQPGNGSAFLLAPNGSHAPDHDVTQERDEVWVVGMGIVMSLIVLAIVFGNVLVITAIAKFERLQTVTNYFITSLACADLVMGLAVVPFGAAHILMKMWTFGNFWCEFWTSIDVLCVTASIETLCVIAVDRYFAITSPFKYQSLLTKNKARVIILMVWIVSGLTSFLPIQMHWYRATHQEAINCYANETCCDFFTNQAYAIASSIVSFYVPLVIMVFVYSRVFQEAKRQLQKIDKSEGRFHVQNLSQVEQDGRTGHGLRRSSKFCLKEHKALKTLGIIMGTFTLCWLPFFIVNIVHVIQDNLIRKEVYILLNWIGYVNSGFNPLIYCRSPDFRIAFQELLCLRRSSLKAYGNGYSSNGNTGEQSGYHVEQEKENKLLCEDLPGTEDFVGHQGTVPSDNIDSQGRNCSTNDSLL
Outline: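 Compounds screened in duplicate at 25 uM, then actives in concentration series. Human beta-2 receptor from CHO material, cell-free; radioligand displacement after 1 h measured by filtration and scintillation against DMSO baseline.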

AC50, active:
CCOC(=O)COc1ccc2c(c1)CC(NCC(O)c1cccc(Cl)c1)CC2 (centres undefined) 0.0827 µM, Cc1[nH]cnc1C[C@H]1CCc2c(C)c3ccccc3n2C1=O 1.39 µM, CCOc1cccc(-n2cc(C(=O)N3CCN(c4cc(C(=O)O)c5ccccc5c4)CC3)nc2-c2ccc(C)cc2)c1 6.36 µM
